Drawing on PubChem BioAssay AID686979 (National Center for Advancing Translational Sciences (NCATS), 2013), this text covers Potency for 96 molecules.

Each structure is given as a SMILES string. Among all 420,000 compounds or so, about 50,000 (12%) were called active. Not shown: some 26% with an inconclusive outcome. Calls follow the shape of the dose curve; as a rule, active = well fitted inhibition curve with a large enough effect; inconclusive = small, poorly fitted or top-dose-only effect; inactive = flat fitted curve, though single readings scatter. The entries come from a sample that favours actives as a whole. A call without a number means that no potency is given here.
Potency is read from the fitted curve at half-maximal effect.

The experiment in a line: qHTS for Inhibitors of human tyrosyl-DNA phosphodiesterase 1 (TDP1): qHTS in cells in presence of CPT. Also: nearly all actives have a fitted effect of over 55% in size. The conditions noted are these: chicken DT40 Tdp1-/-;hTDP1 cells + 20 nM CPT, ATP luminescence, 48 h; series mostly up to 46.2 µM. In a few lines:
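Chicken DT40 Tdp1-/- cells stably complemented with human TDP1 were seeded at 400 cells/well in medium containing 20 nM camptothecin, exposed to pin-transferred compounds, and grown at 37 °C for at least 48 hr. Viability was read as ATP luminescence.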
In general terms: Quantitative high-throughput screening tests each substance at several concentrations.
For `O=C(O)c1ccccc1C(=O)Nc1nc(-c2ccccc2)cs1`, the Potency entry is “inactive”.

Regarding `C=C(C)CNC(=O)c1ccc(OC2CCN(C(=O)COC)CC2)cc1`, the Potency result is “inactive”.

`Nc1nc(SC23CC4CC(CC(C4)C2)C3)ns1`: the Potency result is “inactive”.

On to `CN1C(=O)CC(c2ccccc2)C1=O` (stereo unspecified), for which the Potency result is “inactive”.

In the case of `O=C(Nc1ccc(N2CCOCC2)c(Cl)c1)c1ccc(S(=O)(=O)N2CCOCC2)cc1`, the Potency result is “inactive”.

On to `Nc1ccc(-c2nnc(-c3ccccc3)o2)cc1`, for which the Potency entry was “inactive”.

Regarding `CCCn1c(=O)c2c(C(F)(F)F)cc(-c3cccs3)nc2n(CCC)c1=O`, the Potency result was “inactive”.

For the molecule `CC(C)C(OC(=O)c1cccs1)C(=O)NC1CCCCC1` (stereo unspecified), the Potency entry is “inactive”.

Consider `O=[N+]([O-])c1cc(S(=O)(=O)N2CCCC2)ccc1NN=C1CCCC1`, for which the Potency entry was “inactive”.

Turning to `O=C(NCCCN1CCOCC1)c1cc(-c2ccccc2F)no1`, the Potency entry was “inactive”.

Consider `COc1cc(NC(=O)c2nn(-c3ccc(C)cc3)c(=O)c3c2c2ccccc2n3C)cc(OC)c1OC`, for which the Potency result is “inactive”.

In the case of `C=CCn1c2ccccc2c2nnc(SC(CC)C(=O)Nc3nc(C)c(C(=O)OCC)s3)nc21` (stereo unspecified), the Potency is 11.6 µM (active).

Take `O=[N+]([O-])c1ccc(N2CCN(c3ccc(F)cc3)CC2)cn1`: the Potency entry is “inactive”.

`CCc1ccccc1N1CC(c2nc3ccccc3n2CCCCOc2ccccc2)CC1=O` (stereo unspecified): the Potency entry is “inactive”.

`Cc1ccc2ncc(C(=O)Nc3ccc(OC(F)(F)F)cc3)c(=O)n2c1`: the Potency entry was “inactive”.

For `COc1cc(C=O)ccc1Oc1nnnn1-c1ccccc1`, the Potency result was “inactive”.

Take `COc1ccc(OC)c(NC(=O)Cc2cccs2)c1`: the Potency entry is “inactive”.

On to `O=C(NCCc1ccccc1)C1CC1`, for which the Potency entry is “inactive”.

In the case of `COc1cc(NC(=O)C2CCN(c3cnccn3)CC2)cc(OC)c1`, the Potency result was “inactive”.

`COC(=O)C1=C(C)N=C2SC(C)C(=O)N2C1/C=C/c1ccccc1` (stereo unspecified): the Potency entry was “inactive”.

As for `CN(Cc1ccccc1)C(=O)CCC1CCN(C(=O)c2ccco2)CC1`, the Potency result was “inactive”.

For the molecule `CCOc1ccc(C(=O)NC(=S)Nc2ccc(N3CCOCC3)c(Cl)c2)cc1[N+](=O)[O-]`, the Potency was 0.146 µM (active).

As to `Nn1c(SCc2ccccc2)nnc1C1CCCCC1`, the Potency result is “inactive”.

Regarding `Cc1ccc(N(CC(=O)NCC2CCCO2)C(=O)CNS(=O)(=O)c2ccc(Cl)cc2)cc1` (stereo unspecified), the Potency result is “inactive”.

As for `Cc1nnc(SCC(=O)NCCOc2ccc(Cl)cc2)n1-c1ccccc1`, the Potency result is “inactive”.

`COCCn1c(SC(C)C(=O)NC2CC2)nnc1-c1cccc(C)c1` (stereo unspecified): the Potency entry was “inactive”.

Turning to `Cc1noc(C)c1S(=O)(=O)Nc1cc(C(F)(F)F)ccc1N1CCOCC1`, the Potency entry is “inactive”.

As to `O=C(Nc1ccc(OC(F)(F)F)cc1)c1cc2c(=O)n3ccccc3nc2s1`, the Potency entry is “inactive”.

With `Nc1cccc(CCc2nc3ccccc3[nH]2)c1`, the Potency entry is “inactive”.

On to `O=C(NCCN1CCOCC1)Nc1cccc(Cl)c1`, for which the Potency entry is “inactive”.

Take `Cc1cc(C(C)(C)C)n2nc(C)c(-c3ccccc3)c2n1`: the Potency result was “inactive”.

In the case of `COc1ccc(S(=O)(=O)NCc2cccn2Cc2cccc(C)c2)cc1`, the Potency entry is “inactive”.

As to `CCC(=O)N1CCCc2ccccc21`, the Potency entry is “inactive”.

`Cc1ccc(CSc2ccc(S(=O)(=O)N3CCCCC3)cn2)cc1`: the Potency result was “inactive”.

For `COc1ccc2c(c1)C(=C(C#N)C#N)C(=O)N2CCc1ccccc1`, the Potency was 3.66 µM (active).

Take `COc1ccc2[nH]c3c(c2c1)CCN1C(=O)C(CC(=O)NCCc2ccccn2)C[C@H](C(=O)N2CCOCC2)[C@@]31C` (stereo partly specified): the Potency result was “inactive”.

Consider `Cc1cccc(-n2nc3c(c2NC(=O)c2cc4ccccc4o2)CS(=O)(=O)C3)c1`, for which the Potency result is “inactive”.

Consider `COc1ccc(C(C#N)Nc2ccc(C)cc2)cc1` (stereo unspecified), for which the Potency entry is “inactive”.

As for `Cc1ccc2nc3c(cc(C(=O)NCCc4ccccc4)c(=N)n3CC3CCCO3)c(=O)n2c1` (stereo unspecified), the Potency was 20.6 µM (active).

Regarding `CC(=O)N1c2ccc(S(=O)(=O)N(C)CC(=O)N(C)Cc3ccccc3)cc2CC1C` (stereo unspecified), the Potency entry was “inactive”.

For `CCC(=O)N1CCCC1(C)C(=O)Nc1ccc2c(c1)CCN2C(C)=O` (stereo unspecified), the Potency result is “inactive”.

For the molecule `COc1ccc(CNc2nccs2)cc1`, the Potency entry was “inactive”.

With `CN(CC(=O)Nc1c(Cl)cccc1Cl)C(=O)CC1OC(=O)c2ccccc21` (stereo unspecified), the Potency result was “inactive”.

For the molecule `CN(C)NC(=O)C(NC(=O)c1ccc(N)cc1)C12CC3CC(CC(C3)C1)C2` (stereo unspecified), the Potency entry is “inactive”.

On to `COc1cccc(C(=O)Nc2nnc(S(=O)(=O)N(C)c3ccccc3)s2)c1`, for which the Potency entry was “inactive”.

As for `COC(CNC(=O)c1ccc2c(c1)ncn2-c1cc(C)cc(C)c1)OC`, the Potency entry is “inactive”.

`Cc1cccc(CCNS(=O)(=O)c2ccc3c(c2)NC(=O)CO3)c1`: the Potency result was “inactive”.

Turning to `Cc1ccc(S(=O)(=O)CCC(=O)OCc2ccccc2)cc1`, the Potency result was “inactive”.

For the molecule `NS(=O)(=O)c1ccc(N2C(=O)C3C4CC(C(Br)C4Br)C3C2=O)cc1` (stereo unspecified), the Potency result was “inactive”.

Take `Cn1c(=O)c2c(SCC(=O)NCC3CCCO3)nc(CC(C)(C)C)nc2n(C)c1=O` (stereo unspecified): the Potency entry was “inactive”.

For the molecule `CN1CCC(=NNC(=O)c2ccc(N(Cc3ccc(Cl)cc3)S(C)(=O)=O)cc2)CC1`, the Potency entry is “inactive”.

Consider `COc1cccc(CNn2cn[nH]c2=S)c1OCc1ccccc1`, for which the Potency entry is “inactive”.

For `Cn1cccc1C(C#N)c1ccccc1C#N` (stereo unspecified), the Potency entry was “inactive”.

Take `CCn1cc(C(=O)N[C@@H](C)C(=O)NCCO)c(=O)c2cc3c(cc21)OCO3`: the Potency result is “inactive”.

`COc1ccc(Br)cc1CNC(=O)c1cc(=O)[nH]c2ccc(S(=O)(=O)N3CCCC3)cc12`: the Potency result is “inactive”.

For `CC(Oc1ccc(Cl)cc1)C(=O)Nc1ncccn1` (stereo unspecified), the Potency result is “inactive”.

Regarding `COc1ccc(N2CCC(CNC(=S)Nc3c(C)cccc3C)C2)cc1` (stereo unspecified), the Potency is 23.1 µM (active).

Regarding `CC(CC(=O)N1CCN(S(=O)(=O)c2ccccc2)CC1)n1cncn1` (stereo unspecified), the Potency result is “inactive”.

For the molecule `CCCCC[C@@H]1C=C(C(=O)OCC)[C@H](c2ccccc2)N1S(=O)(=O)c1ccc(C)cc1`, the Potency is 14.6 µM (active).

In the case of `O=C(NCc1cccnc1)Nc1ccccc1F`, the Potency entry is “inactive”.

Regarding `COc1cc(C(=O)NC2CCN(C)CC2)ccc1Nc1ncc2c(n1)N(C1CCC(O)CC1)CCC(=O)N2C` (stereo unspecified), the Potency was 16.4 µM (active).

`O=c1c2ccccc2nc2n1C(CSCc1cccc(C(F)(F)F)c1)CS2` (stereo unspecified): the Potency is 3.66 µM (active).

On to `O=C(COC(=O)c1ccc(F)cc1)Nc1nc2ccc([N+](=O)[O-])cc2s1`, for which the Potency entry is “inactive”.

With `C/C(=N\NC(=O)COc1ccc(C)cc1[N+](=O)[O-])c1ccc2c(c1)OCCO2`, the Potency entry was “inactive”.

For the molecule `COc1ccc(Nc2ncc(F)c(N3CCOCC3)n2)cc1`, the Potency is 20.6 µM (active).

As to `Cc1nn(C(=O)c2ccoc2C)c(N)c1-c1ccccc1`, the Potency result is “inactive”.

Consider `CCOc1ccc(S(=O)(=O)NCCC(=O)NCC2CCCO2)cc1` (stereo unspecified), for which the Potency entry is “inactive”.

Turning to `CCN(CC)S(=O)(=O)c1cccc(C(=O)NCC(=O)OCC(=O)NCc2ccccc2)c1`, the Potency entry was “inactive”.

As for `CC1C(C)N(C(=O)CCl)c2ccccc2N1C(=O)CCl` (stereo unspecified), the Potency is 0.58 µM (active).

As to `CCN1CCN(C(=O)C2CCCN(S(=O)(=O)c3ccc(OC)c(OC)c3)C2)CC1` (stereo unspecified), the Potency entry was “inactive”.

Consider `Cc1cccc(-c2noc(-c3ccc(F)cc3)n2)c1`, for which the Potency result is “inactive”.

In the case of `CCCNC(=O)NC(=O)COC(=O)CC(NC(N)=O)c1ccc(Cl)cc1` (stereo unspecified), the Potency entry was “inactive”.

With `Fc1ccc(COc2cccc(-c3n[nH]c(=S)o3)c2)cc1`, the Potency result is “inactive”.

Consider `CCCCNC(=O)CSc1nccn1Cc1ccccc1`, for which the Potency entry is “inactive”.

In the case of `CCOC(=O)N1CCN(CC(=O)c2c(C)[nH]c3ccccc23)CC1`, the Potency is 18.4 µM (active).

In the case of `CC(=O)c1c(C)n(S(=O)(=O)c2ccc(Cl)cc2)c2ccc(NS(=O)(=O)c3ccc(Cl)cc3)cc12`, the Potency was 10.3 µM (active).

Regarding `O=C(Nc1nnc(S(=O)(=O)N2CCOCC2)s1)c1cccc(Br)c1`, the Potency result was “inactive”.

For `CCOC(=O)C1(CCOc2ccccc2)CCN(Cc2ccc(C#CCCO)cc2)CC1`, the Potency is 18.4 µM (active).

Consider `Cc1ccc(S/C(=N\S(=O)(=O)c2ccc(Cl)cc2)c2ccccc2)cc1`, for which the Potency was 14.6 µM (active).

Regarding `CCn1ccnc1CN(C)C(=O)c1cc(COc2ccc(Cl)cc2OC)on1`, the Potency entry is “inactive”.

For `Cc1ccc2nc(COc3ccccc3NC(=O)Nc3ccc(F)c(Cl)c3)cc(=O)n2c1`, the Potency is 11.6 µM (active).

As for `COc1c(F)c(F)c(-c2csc(N)n2)c(F)c1F`, the Potency result was “inactive”.

`CC1(C(=O)NCc2ccc(F)c(F)c2)Cc2c(-c3ccc4c(c3)OCO4)ccnc2O1` (stereo unspecified): the Potency was 4.11 µM (active).

`CC1(C(=O)Nc2ccccc2Br)CCN1C(=O)CC1CC1` (stereo unspecified): the Potency result was “inactive”.

For `CN(Cc1ccccc1)C(=O)[C@@H]1CCCN1C(=O)[C@@H]1CCCN1C(=O)c1c(F)cccc1F`, the Potency entry is “inactive”.

For the molecule `CCOC(=O)CSc1nc2c(c(=O)n(Cc3ccccc3Cl)c(=O)n2C)n1C`, the Potency entry is “inactive”.

For `CC(CC(=O)N1CCN(c2ccccc2)CC1)S(=O)(=O)c1ccc2c(c1)NC(=O)CS2` (stereo unspecified), the Potency was 23.1 µM (active).

Turning to `CCOc1ccccc1NC(=O)Cn1c(=O)n(Cc2ccccc2)c(=O)c2c(C)c(C(=O)N(C)C)sc21`, the Potency result is “inactive”.

As to `COCCOC(=O)C1=C(C)NC(=O)NC1c1ccc(Cl)cc1` (stereo unspecified), the Potency result is “inactive”.

For the molecule `Cc1noc(C)c1COc1ccccc1C(=O)N(C)CC(=O)Nc1cccc(F)c1`, the Potency entry was “inactive”.

Take `Cn1cc[n+](C)c1COc1ccc(C=O)cc1`: the Potency entry is “inactive”.

For `O=C(C1=C[C@H](c2coc3ccccc3c2=O)C[C@H](OCc2ccc(CO)cc2)O1)N1CCOCC1`, the Potency entry is “inactive”.

For `FC(F)(F)c1cc(Nc2nc3ccccc3c3nncn23)ccc1Cl`, the Potency was 23.1 µM (active).

As to `CN(CC(=O)O)C(=O)c1ccccc1`, the Potency entry was “inactive”.

Consider `CCCCn1c(N)c(N(CCOC)C(=O)c2cccc(S(=O)(=O)N3CCCCC3)c2)c(=O)[nH]c1=O`, for which the Potency result is “inactive”.

For `CC(=O)Nc1ccc(NC(=O)COc2ncnc3ccccc23)cc1`, the Potency result is “inactive”.
